In the supplement of paper PMC11417369:
± gives the standard deviation of the averaged measurements. Over roughly 25,000 sequences, “ln(normalized median fluorescence intensity)” has its median near 7.9; the highest 2% begin near 11. The list comes from a sample in which the highest values are over-represented; it also holds similar and randomly drawn sequences.

system: PfAP2-I AP2 domain 3 (GST-tagged); assay: gcPBM binding intensity (ln(normalized median fluorescence intensity)); higher = stronger DNA binding
In short: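 For binding intensity, the highest Masliner-normalised natural-log median intensity across replicate spots of either probe orientation was taken. Protein bound to the array was stained with Alexa488 anti-GST antibody and scanned at 488 nm. The protein, GST-tagged P. falciparum DNA-binding domains from E. coli at about 25 μg on average, had been applied for 1 h to an Agilent 4 × 180k array of primer-extended double-stranded 36-bp intergenic genomic probes and negative controls.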

Sequence | gcPBM binding intensity (ln)
ATATATATATATTACACACACACAAAAAAAATAAAG [CACACA_site118] | 9.07 ± 0.18
AATTATTGTGAAGGGAAAACAAAAAAGTTTATAATT [CACACA_negctrl_site1337] | 8.01 ± 0.72
TAAAAAATAAAATACACACACATATATATATATATA [CACACA_site1323] | 9.33 ± 0.2
ATTGTTATTTATTGTGTGCGCATTAATACATACATA [GTGCAC_site9982] | 8.95 ± 0.41
AAAATTAAAATACGTACACACCTTATCTTTTTGGCT [CACACA_site4311] | 8.21 ± 0.19
GTGTGCAAAAATTGTTGTACATTATATATAAAAAAA [XGTACX_site3246] | 9.41 ± 0.34
AATATTCAATATAAAGTGCATTATTGTGCCCCTAAT | 11.3 ± 0.64
TTTTTTTTTTTTTTTGCACACTTAAATTTGGTGGGG [CACACA_site2344] | 9.89 ± 0.19
TATAATAGTTCATAGGTGCAATATAATAAATTTATA [GTGCAC_site9573] | 11.2 ± 0.47
AACAATATGGATGTATGTACACATATAGAACGTTAT [XGTACX_site7142] | 7.91 ± 0.72
TCTTTCAATATTAATGCATGTTAATAATAAATTTTA [TGCATGCA_site448] | 7.96 ± 0.57
TTATGGTGCAACATTATGCACACCGTTAAATAACTA [CACACA_site3846] | 11.1 ± 0.52
TTTTTTTTTTTTAATGCACACAGTGAACTTTTACTT [CACACA_site3567] | 11.3 ± 0.36
ATGAATACAAAATTATACAAAATTATCAAAAGTATG [CACACA_negctrl_site1453] | 7.5 ± 0.49
ATATATATTATATAAGTGCATAATATTCTTTCTTTT | 10.5 ± 0.25
TTTGTATTAAAAAAAAAAAAAAAAAAAATGAATAAA [TGCATGCA_negctrl_site292] | 7.34 ± 0.41
TTCATTTTATTTTAAGTGCATATTTTTATTTTTTTG | 8.82 ± 0.099
ATAAAAAAAAATATTTGTACACATATTTATATATTA [XGTACX_site8147] | 7.63 ± 0.36
ATGAGTGCACAAATATATATATATATATATATATAT [CACACA_negctrl_site404] | 11 ± 0.56
CATATTATATTCTGCTTACACACATATATATATATA [CACACA_site3059] | 9.36 ± 0.29
AATAATATATATATATATATATATAGATATGTATAT [GTGCAC_negctrl_site653] | 8.04 ± 0.25
GGTGTTTTTCACAGATGTACACAAATAAAAAAGAAA [XGTACX_site4454] | 8.39 ± 0.47
AAAGAAGGGAAACACACACACACACCCACAAAAAAA [CACACA_site3766] | 8.17 ± 0.21

Sequence | gcPBM binding intensity (ln)
ATATTTTAATTATAAAGTACATAAAAATATATAAAC [XGTACX_site6705] | 7.92 ± 0.35
AATATTATAAATGATACACACTTAAAATACAGACAC [CACACA_site8868] | 8.19 ± 0.4
ATGTTTGAGCCTAAGGTGCATATAAAAATATATGTG [GTGCAC_site9690] | 11 ± 0.66
AACATGTTAAAATAAACACACAGCTAAGGTTTTTTT [CACACA_site157] | 7.4 ± 0.69
GTAATTTTTTTCTATACACACATATATATAATATAT [CACACA_site2655] | 8.12 ± 0.58
ATATAATATCTGTATACACACATATTATATAATATT [CACACA_site5940] | 7.86 ± 0.51
AGAATATAATTTTTATGTACATATATTAAATATATT [XGTACX_site8521] | 7.6 ± 0.37
TCCCAATTTCTATCCTGTACAGACATAAATATATAC [XGTACX_site5937] | 8.31 ± 0.49
GACATATTCCCCCCCACACACACACCCACATACATA [CACACA_site2302] | 10.8 ± 0.26
AATATATAAATTAATACATGCACATATAGAAAGGGA [TGCATGCA_site472] | 8.7 ± 0.52
CATATAAAAATATATGCACACAAATAAAAAATTATA [CACACA_site9210] | 8.94 ± 0.39
TGTTATATAATTTAGCGTACAGGTTATAGGACGGAT [XGTACX_site8823] | 8.5 ± 0.35
ACATATAAATATTGTGTGCACACACATAATATATAT | 10.2 ± 0.18
TGTATGTATAATTGAGTGCACAGAAAAAAAAAAGAA | 11 ± 0.13
CAATGCAAGGCTTAAAAAAATGGGCATATTATATAT [GTGCAC_negctrl_site304] | 7.79 ± 0.83
ATGTCAAATTTTTGTGCACACATATATAGTTATTAT [CACACA_site2242] | 10.78 ± 0.028
TTTTTTTTGATATATACACACAATAAATAAATATAA [CACACA_site7400] | 7.78 ± 0.39
TTGCCCCAGGAGTTCACACACATAATAGATTGTCAC [CACACA_site726] | 7.79 ± 0.61
GTTTTTAAGAAAAACACACACTCCTGTTATTTTATA [CACACA_site3696] | 7.67 ± 0.72
TTTACTTTTTTTTCTTGTACTCATACATACTATCAT [XGTACX_site4919] | 7.84 ± 0.83
AAAAGGAGAAATATTGCACACGTGCAAAATGGTATG [CACACA_site4300] | 11.3 ± 0.085
ATTACCAACAGATCTTGTACATATTAAAGCATCTTA [XGTACX_site2361] | 7.84 ± 0.57
ACCCATTTGATAATAATGCACACCACATATATTTAT [CACACA_site3061] | 11 ± 0.63
